Measurements: PubChem BioAssay (NCATS)
Records with an inconclusive call do not appear. Where a call stands in place of a potency, no number is given. Unmarked numbers belong to inactive results. Activity calls are given as the source filed them. Calls follow the shape of the dose curve; as a rule, active = well fitted curve in the direction sought with a large enough effect; inconclusive = small, poorly fitted or top-dose-only effect, or another doubt; inactive = no such curve, though single readings can be large; an effect the other way counts as inactive or inconclusive.

Experiments:
[1] = target: Rap guanine nucleotide exchange factor 3 (Homo sapiens) (UniProt O95398); experiment: Confirmatory qHTS for antagonist of cAMP-regulated guanine nucleotide exchange factor 3 (EPAC1) (AID 1645880); also: nearly all actives have a fitted effect of over 55% in size; also: potency is read from the fitted curve at half-maximal effect
Sequence of Rap guanine nucleotide exchange factor 3 (Homo sapiens) (O95398 whole entry, looked up): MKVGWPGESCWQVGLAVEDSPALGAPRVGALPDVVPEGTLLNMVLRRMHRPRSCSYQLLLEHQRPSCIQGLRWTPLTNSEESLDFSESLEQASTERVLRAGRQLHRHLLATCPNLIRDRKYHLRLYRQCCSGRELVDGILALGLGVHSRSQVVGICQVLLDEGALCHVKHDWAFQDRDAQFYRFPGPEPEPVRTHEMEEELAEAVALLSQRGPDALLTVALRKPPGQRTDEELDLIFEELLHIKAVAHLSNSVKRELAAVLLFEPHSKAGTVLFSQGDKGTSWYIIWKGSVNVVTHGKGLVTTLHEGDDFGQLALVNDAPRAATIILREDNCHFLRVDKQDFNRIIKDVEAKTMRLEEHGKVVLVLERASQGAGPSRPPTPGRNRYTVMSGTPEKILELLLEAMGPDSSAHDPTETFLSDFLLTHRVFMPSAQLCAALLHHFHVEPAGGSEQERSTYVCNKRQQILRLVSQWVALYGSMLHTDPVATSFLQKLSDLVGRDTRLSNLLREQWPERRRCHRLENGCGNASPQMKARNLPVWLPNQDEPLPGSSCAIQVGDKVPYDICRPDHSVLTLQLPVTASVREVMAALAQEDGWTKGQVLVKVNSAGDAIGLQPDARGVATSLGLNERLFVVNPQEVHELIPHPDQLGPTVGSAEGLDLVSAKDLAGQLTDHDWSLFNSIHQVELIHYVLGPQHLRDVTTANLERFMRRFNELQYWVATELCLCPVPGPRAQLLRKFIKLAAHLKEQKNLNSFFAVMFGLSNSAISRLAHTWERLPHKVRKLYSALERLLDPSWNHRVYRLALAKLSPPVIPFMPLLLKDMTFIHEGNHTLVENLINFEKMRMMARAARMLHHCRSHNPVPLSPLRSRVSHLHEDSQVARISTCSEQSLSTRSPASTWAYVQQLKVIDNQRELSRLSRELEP
How it was run: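 Nucleotide exchange uses 100 nM EPAC1, 250 nM RAP1B-BODIPY-GDP and 50 uM GDP, with compounds in a concentration-titration series. After 5 min at room temperature, fluorescence (480 nm ex/540 nm em) is read every 5 min for 30 min. Data are normalized to control ATA and DMSO.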

[2] = target: Rap guanine nucleotide exchange factor 3 (Homo sapiens) (UniProt O95398); experiment: Confirmatory qHTS for agonist of cAMP-regulated guanine nucleotide exchange factor 3 (EPAC1) (AID 1645881); also: nearly all actives have a fitted effect of over 75% in size; also: potency is read from the fitted curve at half-maximal effect;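 as to activation: EPAC1 catalysed release of BODIPY-GDP from Rap1B seen as fluorescence loss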
[3] = target: Rap guanine nucleotide exchange factor 4 (Homo sapiens) (UniProt Q8WZA2); experiment: Confirmatory qHTS for agonist of cAMP-regulated guanine nucleotide exchange factor 4 (EPAC2) (AID 1645884);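 also: nucleotide exchange releases bodipy-GDP from Rap1 and this lowers its fluorescence; nearly all actives have a fitted effect of over 65% in size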; also: potency is read from the fitted curve at half-maximal effect
Sequence of Rap guanine nucleotide exchange factor 4 (Homo sapiens) (Q8WZA2 whole entry, looked up): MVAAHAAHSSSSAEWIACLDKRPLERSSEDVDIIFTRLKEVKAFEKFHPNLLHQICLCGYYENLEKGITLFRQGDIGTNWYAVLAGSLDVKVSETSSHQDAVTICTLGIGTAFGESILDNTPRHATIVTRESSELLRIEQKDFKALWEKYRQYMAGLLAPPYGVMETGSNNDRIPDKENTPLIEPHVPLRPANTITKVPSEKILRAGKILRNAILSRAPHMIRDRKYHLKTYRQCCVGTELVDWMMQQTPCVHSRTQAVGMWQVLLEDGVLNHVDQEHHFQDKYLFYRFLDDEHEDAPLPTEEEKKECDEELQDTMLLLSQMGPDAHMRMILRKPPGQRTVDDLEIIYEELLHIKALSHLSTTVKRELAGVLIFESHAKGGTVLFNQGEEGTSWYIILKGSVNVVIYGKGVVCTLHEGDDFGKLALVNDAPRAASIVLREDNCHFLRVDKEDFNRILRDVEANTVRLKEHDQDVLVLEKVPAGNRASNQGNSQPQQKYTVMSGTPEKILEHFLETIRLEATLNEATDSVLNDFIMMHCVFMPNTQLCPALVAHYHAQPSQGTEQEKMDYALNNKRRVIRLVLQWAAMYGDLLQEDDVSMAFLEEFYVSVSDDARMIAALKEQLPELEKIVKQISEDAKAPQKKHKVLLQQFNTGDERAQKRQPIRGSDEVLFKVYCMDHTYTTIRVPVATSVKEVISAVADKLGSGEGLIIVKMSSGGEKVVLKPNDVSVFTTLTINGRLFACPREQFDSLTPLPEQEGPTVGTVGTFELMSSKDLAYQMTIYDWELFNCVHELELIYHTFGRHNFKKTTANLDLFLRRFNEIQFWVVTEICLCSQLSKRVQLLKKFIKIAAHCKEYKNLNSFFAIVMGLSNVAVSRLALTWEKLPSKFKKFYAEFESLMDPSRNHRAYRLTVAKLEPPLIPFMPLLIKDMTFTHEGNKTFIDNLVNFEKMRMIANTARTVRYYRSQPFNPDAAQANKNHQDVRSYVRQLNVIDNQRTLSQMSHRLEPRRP

[4] = target: Rap guanine nucleotide exchange factor 4 (Homo sapiens) (UniProt Q8WZA2); experiment: Confirmatory qHTS for antagonist of cAMP-regulated guanine nucleotide exchange factor 4 (EPAC2) (AID 1645885); also: nearly all actives have a fitted effect of over 25% in size; also: potency is read from the fitted curve at half-maximal effect
[5] = target: Rap guanine nucleotide exchange factor 3 (Homo sapiens) (UniProt O95398); experiment: Counterscreen qHTS for antagonist of cAMP-regulated guanine nucleotide exchange factor 3 (EPAC1) (AID 1645888);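 also: fluorescence loss as bound BODIPY-GDP is released from Rap1B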
How it was run: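 Rap1B-BODIPY-GDP 250 nM + GDP 50 uM; cpds 7-pt, final 9.74 nM–152 uM (activator mode) or from 7.32 nM upwards (inhibitor mode); RT; FI 480/540 nm at 5 and 30 min, then ± cAMP, reread.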

| Compound | Potency [1] | Potency [2] | Potency [3] | Potency [4] | Potency [5] | activation [3] | activity change, negative = inhibition [5] | outcome [4] |
| --- | --- | --- | --- | --- | --- | --- | --- | --- |
| COC(=O)c1cc2oc(C)cc2n1Cc1c(C)cc(C)cc1C | inactive | inactive | inactive | inactive | inactive | – | – | – |
| CCOc1ccc(NC(=O)CN(C)C(=O)c2cc(C3CC3)nn2-c2ccccc2)cc1OCC | inactive | inactive | inactive | inactive | inactive | – | – | – |
| Cc1cccc(Cn2cc(SCC(=O)Nc3nccs3)c3ccccc32)c1 | inactive | inactive | inactive | inactive | inactive | – | – | – |
| O=C1C(Cl)=C(NC(=O)c2ccccc2)C(=O)C(Cl)=C1NC(=O)c1ccccc1 | inactive | inactive | inactive | inactive | inactive | – | – | – |
| CS(=O)(=O)N1N=C(c2ccco2)CC1c1ccc(Cl)cc1Cl (stereo not given) | inactive | inactive | – | inactive | – | 0.361% [at 17.1 µM, percent relative to cAMP agonist control] | 3.91% [at 30.8 µM] | – |
| O=C1NN(c2ccccc2)C(=O)/C1=C\c1ccc(-c2cc([N+](=O)[O-])ccc2O)o1 | 37.9 µM (active) | inactive | inactive | 60.1 µM (active) | inactive | – | – | – |
| Fc1ccc(C(Nc2ccccn2)c2c[nH]c3ccccc23)cc1 (stereo not given) | inactive | inactive | – | inactive | – | 7.5% [at 17.1 µM, percent relative to cAMP agonist control] | -2.83% [at 30.8 µM] | – |
| C=CCN(c1ccccc1)S(=O)(=O)c1cccc(C(=O)N2CC(C)CC(C)C2)c1 (stereo not given) | inactive | inactive | inactive | inactive | inactive | – | – | – |
| O=C1C=C(Nc2cccnc2)c2ccccc2C1=O | 67.5 µM (active) | inactive | inactive | – | inactive | – | – | inactive [at 12.7 µM] |
| COC(=O)c1cc2oc(C)cc2n1Cc1ccccc1Cl | inactive | inactive | inactive | inactive | inactive | – | – | – |
| CCSc1nc2ccccc2c(=O)n1C1CCOC(C)(C)C1 (stereo not given) | inactive | inactive | inactive | inactive | inactive | – | – | – |
| Cc1ccc(-c2cc([C@H]3[C@@H]4C=CCC[C@@]4(C)C(=O)N3Cc3ccccc3)ccc2F)cc1 | inactive | inactive | – | inactive | – | -2.1% [at 17.1 µM, percent relative to cAMP agonist control] | -9.39% [at 30.8 µM] | – |
| Cn1cccc1C(=O)NC(=O)COC(=O)c1cc(S(=O)(=O)N2CCCCC2)ccc1Cl | inactive | inactive | inactive | inactive | inactive | – | – | – |
| Cc1ccc(S(=O)(=O)Nc2cc(=O)[nH]c(SCC(=O)Nc3cccc(C)c3)n2)cc1 | inactive | inactive | – | inactive | – | 4.73% [at 17.1 µM, percent relative to cAMP agonist control] | -4.46% [at 30.8 µM] | – |
| COc1cc2c(C#N)c(N3CCCC3)nc(N)c2c(N)n1 | 37.9 µM (active) | inactive | inactive | inactive | inactive | – | – | – |
| Cc1cccc(NC(=O)Cn2c(O)c(N=NC(=O)c3ccncc3)c3ccccc32)c1 | inactive | inactive | inactive | inactive | inactive | – | – | – |
| COc1ccc2oc(C(=O)N(C)CCOc3ccc(Cl)cc3)c(C)c2c1 | inactive | inactive | – | inactive | – | 7.19% [at 17.1 µM, percent relative to cAMP agonist control] | -14.2% [at 30.8 µM] | – |
| Cc1ccc([C@H]2C(C(=O)O)=CC[C@@H](c3ccc(Cl)c(Cl)c3)N2S(=O)(=O)c2ccc(C)cc2)cc1 | 56.2 µM (active) | inactive | – | inactive | – | 12.8% [at 17.1 µM, percent relative to cAMP agonist control] | -5.89% [at 30.8 µM] | – |
| Cn1nc(-c2ccccn2)nc2c(=O)n(C)c(=O)nc1-2 | 1.69 µM (active) | inactive | inactive | inactive | inactive | – | – | – |
| O=C1NN(c2cccc(Br)c2)C(=O)/C1=C/c1ccc(-c2cc([N+](=O)[O-])ccc2O)o1 | 16.9 µM (active) | inactive | inactive | inactive | inactive | – | – | – |
| COC(=O)CSc1nc2sc3c(c2c(=O)n1-c1ccc(OC)cc1)CCN(C)C3 | inactive | inactive | inactive | inactive | inactive | – | – | – |
| O=c1[nH]c([N+](=O)[O-])nn1C(c1ccccc1)c1ccccc1 | inactive | inactive | inactive | 26.9 µM (active) | inactive | – | – | – |
| Cc1ccc(NC(=O)c2ccc(S(=O)(=O)N3CCCCCC3)cc2)nc1 | inactive | inactive | – | inactive | – | 5.15% [at 17.1 µM, percent relative to cAMP agonist control] | -5.55% [at 30.8 µM] | – |
| CCOC(=O)N1CCN(C(=O)CSc2nnc(Cc3ccccc3)o2)CC1 | inactive | inactive | inactive | inactive | inactive | – | – | – |
| O=C(O)c1ccc(NC2=C/C(=N/S(=O)(=O)c3cccs3)c3ccccc3C2=O)cc1 | 60.1 µM (active) | inactive | inactive | inactive | inactive | – | – | – |

| Compound | Potency [1] | Potency [2] | Potency [3] | Potency [4] | Potency [5] | activation [3] | activity change, negative = inhibition [5] | outcome [4] |
| --- | --- | --- | --- | --- | --- | --- | --- | --- |
| Cc1ccc(S(=O)(=O)Nc2cccc(C(=O)NCC(c3ccco3)N3CCCCC3)c2)cc1F (stereo not given) | inactive | inactive | inactive | inactive | inactive | – | – | – |
| NC(=O)c1cc2ccc(O)cc2oc1=NCc1ccccc1 | inactive | 112 µM (active) | 112 µM (active) | inactive | inactive | – | – | – |
| COc1ccc2c(c1)c1nnc(SCC(=O)NC3CC3)nc1n2C | inactive | inactive | inactive | 84.9 µM (active) | inactive | – | – | – |
| Cc1ccc(C)c(-c2ccc(=O)n(Cc3cccc(Br)c3)n2)c1 | inactive | inactive | inactive | 19 µM (active) | inactive | – | – | – |
| CC(Oc1ccc(-c2nnco2)cc1)C(=O)N1CCOCC1 (stereo not given) | inactive | inactive | inactive | inactive | inactive | – | – | – |
| CCCc1cc(C(=O)Nc2ccccc2SC)no1 | inactive | inactive | inactive | inactive | inactive | – | – | – |
| COc1cc(Nc2nc(SCc3cccc(Cl)c3)nc3ccccc23)cc(OC)c1 | inactive | inactive | inactive | 0.151 µM (active) | inactive | – | – | – |
| CCCCCC(=O)Nc1ccc(C2C(=O)c3ccccc3C2=O)cc1 | inactive | inactive | inactive | inactive | inactive | – | – | – |
| COc1cc(NC(=S)NCCC(c2ccccc2)c2ccccc2)cc(OC)c1 | inactive | inactive | – | inactive | – | 6.66% [at 17.1 µM, percent relative to cAMP agonist control] | 11% [at 30.8 µM] | – |
| Cc1ccc(C2C(C#N)=C3N=C(N)c4ccccc4N3C3=C2C(=O)CCC3)cc1 (stereo not given) | inactive | inactive | – | inactive | – | 5.16% [at 17.1 µM, percent relative to cAMP agonist control] | -7.3% [at 30.8 µM] | – |
| CSc1nc(N2CCOCC2)c2c3c(sc2n1)CCC3 | inactive | inactive | inactive | inactive | inactive | – | – | – |
| O=C1C(c2ccccc2)=[N+]([O-])c2ccccc21 | inactive | inactive | inactive | inactive | inactive | – | – | – |
| Cc1ccc(C(=O)c2cn(Cc3ccccc3)c3nc(C)ccc3c2=O)cc1 | inactive | inactive | inactive | inactive | inactive | – | – | – |
| CCOc1cc(S(=O)(=O)N(CC)CC)ccc1Cl | inactive | inactive | – | inactive | – | 7.51% [at 17.1 µM, percent relative to cAMP agonist control] | -20.8% [at 30.8 µM] | – |
| CN1\C(=C/C=C/C=C/C=[N+](C)C)C(C)(C)c2ccccc21 | 39.8 µM (active) | inactive | – | inactive | – | 2.26% [at 17.1 µM, percent relative to cAMP agonist control] | 43.3% [at 30.8 µM] | – |
| COc1ccc(OC)c(-c2nc3c(C#N)c[nH]n3c2NC2CCCCC2)c1 | inactive | inactive | inactive | – | inactive | – | – | inactive [at 12.7 µM] |
| Cc1ccc(NC(=O)Cn2nc(C)c3nn(-c4ccc(Cl)cc4)c(C)c3c2=O)cc1F | inactive | inactive | inactive | inactive | inactive | – | – | – |
| COc1ccc(C2C=C(c3ccccc3)Nc3nnnn32)cc1 (stereo not given) | inactive | inactive | inactive | inactive | inactive | – | – | – |
| CN(C)CC/C=C1/c2ccccc2Sc2c(O)cc(Cl)cc21 | inactive | inactive | inactive | inactive | inactive | – | – | – |
| CC1=NN(c2ccccc2)C(=O)C1/C=C1\NC(=S)NC1=O (stereo not given) | 67.5 µM (active) | inactive | inactive | inactive | inactive | – | – | – |
| COCCCn1c(=N)c(C(=O)NCc2cccnc2)cc2c(=O)n3cc(C)ccc3nc21 | inactive | inactive | inactive | inactive | inactive | – | – | – |
| O=c1cc(CSc2ccccc2)nc(-c2ccncc2)[nH]1 | inactive | inactive | inactive | inactive | inactive | – | – | – |
| O=C(Cc1ccccc1Cl)Nc1ccc(S(=O)(=O)Nc2nccs2)cc1 | inactive | inactive | inactive | inactive | inactive | – | – | – |
| CC(=O)C[C@H]1SC[C@@H](C(C)C)N1S(=O)(=O)c1ccc(C)cc1 | inactive | inactive | inactive | inactive | inactive | – | – | – |
